# Measurements from PubChem BioAssay AID1159577 (Broad Institute, 2015).
# The whole screen tested about 1,300 compounds, of which about 240 (18%) were called active. Roughly 8% stayed inconclusive and do not appear here. These entries were drawn from the full list. Entries with a potency or affinity are not part of this list. Unmarked numbers belong to inactive results. No rule for the calls is given here.
# Assay: HepG2 cell cytotoxicity, dose response, cytotoxicity control, cherry-picked samples (AID 1159577);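 also: 0% = neutral control wells and -100% = positive control wells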
# Settings: HepG2 cytotoxicity counterscreen, plate reader; series mostly up to 19.5 µM; activity change, negative = cytotoxicity: at the top concentration
row,Compound,"activity change, negative = cytotoxicity"
1,C[C@H]1CN([C@@H](C)CO)C(=O)c2cc(NC(=O)Nc3ccc(C(F)(F)F)cc3)ccc2O[C@@H]1CN(C)C(=O)Nc1cccc2ccccc12,13.6%
2,CCCC#Cc1ccc(CC[C@H]2O[C@H]3CC[C@H](CO)O[C@H]3C[C@@H]2n2cc(C(C)(C)O)nn2)cc1,-0.199%
3,COc1ccccc1NC(=O)N1CCCCN2[C@H](C1)[C@H](c1ccc(C#CC3CC3)cc1)[C@@H]2CO,21.3%
4,COc1ccccc1NC(=O)N1CCCCN2[C@@H](CO)[C@H](c3ccc(C#CC4CC4)cc3)[C@@H]2C1,-11.9%
5,O=C(Nc1ccccc1F)N1CC(=O)N2[C@H](CO)[C@@H](c3ccc(-c4ccccc4)cc3)[C@H]2C1,16.1%
6,O=C(Nc1cccc(F)c1)N1CC(=O)N2[C@H](C1)[C@@H](c1ccc(C#CC3CC3)cc1)[C@@H]2CO,12.5%
7,CO[C@H]1CN(C)C(=O)c2cc(NC(=O)C3CC3)ccc2OC[C@H](C)N(Cc2cc(F)ccc2F)C[C@H]1C,10.8%
8,COCC(=O)N1[C@@H](C#N)[C@H](c2ccccc2-c2ccccc2)[C@@H]1CO,-10.8% [at 21 µM]
9,CCCC#Cc1ccc2c(c1)[C@@H]1[C@@H](CCN1S(=O)(=O)c1ccccc1C)[C@@H](CO)N2,6.95% [at 21 µM]
10,COc1ccc2c3c([nH]c2c1)[C@H](CO)N(Cc1cc(F)ccc1F)CC31CN(C(=O)C2CCC2)C1,9.59%
11,COc1ccc(-c2ccccc2[C@H]2[C@@H](C#N)N(C(=O)C3CCCCC3)[C@H]2CO)cc1,1.19%
12,C[C@@H]1CN([C@H](C)CO)C(=O)c2cccc(NC(=O)c3ccc(-c4nccs4)cc3)c2O[C@H]1CN(C)Cc1ccc2c(c1)OCO2,0.334%
13,CCC(=O)N1[C@H](CO)[C@H](c2ccc(C3=CCCCC3)cc2)[C@H]1CNCC1CCC1,-15%
14,N#C[C@@H]1[C@H](c2ccc(C3=CCCC3)cc2)[C@@H](CO)N1C(=O)NC1CCCC1,-23.9%
15,OC[C@@H]1[C@H](c2ccc(C3=CCCC3)cc2)[C@@H](CNC2CCCC2)N1CC1CC1,-13.2%
16,N#C[C@@H]1[C@@H](c2ccc(C3=CCCCC3)cc2)[C@H](CO)N1C(=O)NC1CCCC1,3.23%
17,CCCNC(=O)N1[C@H](C#N)[C@@H](c2ccccc2C2=CCCC2)[C@@H]1CO,-20.4% [at 21 µM]
18,C/C=C/c1ccc([C@H]2[C@@H](CO)N(C(=O)C3CCCC3)[C@H]2CNCCC)cc1,-0.865% [at 21 µM]
19,CCCNC(=O)N1[C@H](C#N)[C@H](c2ccc(C3=CCCCC3)cc2)[C@H]1CO,-10.4% [at 21 µM]
20,CCCNC[C@H]1[C@@H](c2ccc(C3=CCCCC3)cc2)[C@@H](CO)N1C(=O)C1CCC1,-12.2%
21,COc1ccc(C#Cc2cccc(-c3nc(C(=O)NCc4ccc5c(c4)OCO5)cc4c3[C@@H](CCO)N(S(=O)C(C)(C)C)C4)c2)cc1OC (stereo partly drawn),8.9%
22,C[C@H]1CN([C@@H](C)CO)C(=O)c2c(c3ccccc3n2C)-c2ccccc2CO[C@@H]1CN(C)C(=O)Nc1cccc(F)c1,-4.89%
23,Cc1ccc(S(=O)(=O)N(C)C[C@H]2Oc3cc(C#Cc4ccncc4)ccc3S(=O)(=O)N([C@@H](C)CO)C[C@@H]2C)cc1,4.85%

row,Compound,"activity change, negative = cytotoxicity"
1,CO[C@@H]1CN(C)C(=O)c2ccc(NC(=O)Nc3ccccc3F)cc2OC[C@@H](C)N(CCC(F)(F)F)C[C@H]1C,35.7% [at 21 µM]
2,CO[C@H]1CN(C)C(=O)c2ccc(NS(=O)(=O)CC(F)(F)F)cc2OC[C@H](C)N(C)C[C@@H]1C,0.408% [at 21 µM]
3,COc1ccc(C#Cc2ccc([C@@H]3[C@@H](CO)N4C(=O)CN(C(=O)c5ccccc5)C[C@H]34)cc2)cc1,-1.78%
4,COc1cccc(C#Cc2ccc([C@H]3[C@@H](CO)N(C(=O)C4CCC4)[C@H]3C#N)cc2)c1,6.14%
5,C[C@H]1CN([C@@H](C)CO)C(=O)c2cc(NC(=O)Nc3cccc4ccccc34)ccc2O[C@H]1CN(C)C(=O)Nc1ccc(C(F)(F)F)cc1,4.51%
6,C[C@@H]1CN([C@H](C)CO)C(=O)c2cccc(NC(=O)Nc3cccc4ccccc34)c2O[C@@H]1CN(C)C(=O)Nc1ccc(C(F)(F)F)cc1,2.88%
7,COc1cccc(-c2cn(CC[C@@H]3CC[C@@H](NS(=O)(=O)c4ccccc4Cl)[C@H](CO)O3)nn2)c1,1.93%
8,COc1ccccc1S(=O)(=O)N[C@H]1CC[C@@H](CCn2cc(C3CCCC3)nn2)O[C@@H]1CO,7%
9,COc1ccc(C#Cc2cccc(-c3nc(C(=O)N[C@@H]4CCN(Cc5ccccc5)C4)cc4c3[C@H](CCO)N(S(=O)C(C)(C)C)C4)c2)cc1OC (stereo partly drawn),-5.33%
10,O=C(Nc1ccc(F)cc1)N1CCCCN2[C@H](CO)[C@H](c3ccc(C#Cc4ccccc4)cc3)[C@@H]2C1,5.78%
11,O=C(Nc1ccc(F)cc1)N1CCCCN2[C@H](C1)[C@H](c1ccc(C#Cc3ccccc3)cc1)[C@@H]2CO,-8.08%
12,CCC(=O)N1CC2(C1)[C@H](c1ccccc1)[C@H](CO)N2Cc1ccccc1OC,-15.2%
13,CC(C)(C)[S@](=O)N1Cc2cc(C(=O)NCc3ccccc3F)nc(-c3cccc(-c4ccncc4)c3)c2[C@@H]1CCO,3.09% [at 21 µM]
14,COc1ccc(-c2ccc([C@@H]3[C@@H](CO)N4CCCCN(C(=O)c5ccc6c(c5)OCO6)C[C@@H]34)cc2)cc1,-15.9%
15,COc1ccc(CNC(=O)c2cc3c(c(-c4cccc(-c5cccc(C#N)c5)c4)n2)[C@H](CCO)N([S@@](=O)C(C)(C)C)C3)cc1,8.03% [at 21 µM]
16,C[C@H]1CN([C@@H](C)CO)C(=O)c2c(c3ccccc3n2C)-c2ccccc2CO[C@H]1CN(C)S(=O)(=O)c1ccc([N+](=O)[O-])cc1,24.4%
17,N#C[C@@H]1[C@H](c2ccccc2-c2ccc(F)cc2)[C@H](CO)N1C(=O)NC1CCCC1,-6.01% [at 21 µM]
18,Cc1ccccc1S(=O)(=O)N(C)C[C@H]1OCc2ccccc2-c2ccccc2C(=O)N([C@@H](C)CO)C[C@H]1C,14.9%
19,CO[C@H]1CN(C)C(=O)c2cc(NC(=O)c3nc4ccccc4s3)ccc2OC[C@H](C)NC[C@@H]1C,3.64%
20,CO[C@@H]1CN(C)C(=O)c2cc(NC(=O)c3nc4ccccc4s3)ccc2OC[C@H](C)NC[C@H]1C,-7.06% [at 18 µM]
21,CO[C@@H]1CN(C)C(=O)c2ccc(NC(=O)C3CC3)cc2OC[C@@H](C)N(Cc2cc(F)ccc2F)C[C@H]1C,28.2%
22,COc1ccc(C#Cc2ccc3c(c2)[C@@H]2[C@@H](CCN2C(=O)C2CCCC2)[C@@H](CO)N3)cc1,-3.3%
23,CCC(=O)N1CC2(C1)CN(Cc1ccccc1Cl)[C@@H](CO)c1[nH]c3cc(OC)ccc3c12,-18%

row,Compound,"activity change, negative = cytotoxicity"
1,COc1ccccc1NC(=O)N1CC[C@H]2[C@@H]1c1cc(C#Cc3ccc(F)cc3)ccc1N(C)[C@H]2CO,0.332%
2,C[C@H]1CN([C@@H](C)CO)C(=O)c2c(c3ccccc3n2C)-c2ccccc2CO[C@@H]1CN(C)S(=O)(=O)c1ccccc1F,26.4%
3,CO[C@@H]1CN(C)C(=O)c2ccc(NC(=O)c3ccc(F)cc3)cc2OC[C@@H](C)N(C(=O)c2ccc(F)cc2)C[C@@H]1C,-17.4%
4,CO[C@@H]1CN(C)C(=O)c2cc(NC(=O)c3ccc(Oc4ccccc4)cc3)ccc2OC[C@H](C)NC[C@@H]1C,-20.5%
5,COc1cccc(NC(=O)Nc2ccc3c(c2)C(=O)N(C)C[C@@H](OC)[C@H](C)CN[C@@H](C)CO3)c1,14.9%
6,O=C(c1ccccn1)N1CC(=O)N2[C@H](C1)[C@@H](c1ccc(C#CCc3ccccc3)cc1)[C@@H]2CO,6.5%
7,CCCN(C)C[C@@H]1Oc2cc(C#CC3CCCC3)ccc2S(=O)(=O)N([C@@H](C)CO)C[C@@H]1C,10.3%
8,COc1ccc2c3c(n(C)c2c1)[C@H](CO)N(C(=O)Nc1ccc(F)cc1)CC31CN(C(=O)NC2CCCC2)C1,9.57%
9,COc1ccc2c3c(n(C)c2c1)[C@H](CO)N(C(=O)Nc1ccc(F)cc1)CC31CCN(C)CC1,-3.13% [at 21 µM]
10,COc1ccc2c3c(n(C)c2c1)[C@@H](CO)N(C(=O)Nc1ccc(F)cc1)CC31CCN(Cc2cccnc2)CC1,-13.2%
11,COc1ccc2c3c(n(C)c2c1)[C@@H](CO)N(C(=O)Nc1ccc(F)cc1)CC31CN(C(=O)c2ccccc2F)C1,-10.6%
12,COc1ccc2c3c(n(C)c2c1)[C@@H](CO)N(S(C)(=O)=O)CC31CCN(C(=O)CN(C)C)CC1,3.76%
13,COc1ccc2c3c(n(C)c2c1)[C@@H](CO)N(Cc1ccccc1)CC31CCN(S(=O)(=O)c2ccc(C)cc2)CC1,-3.8%
14,COc1ccc2c3c(n(C)c2c1)[C@H](CO)N(C(=O)Nc1ccc(F)cc1)CC31CN(Cc2cccnc2)C1,-14%
15,COc1ccc2c3c(n(C)c2c1)[C@@H](CO)N(C(=O)Nc1ccccc1F)CC31CCN(C)CC1,-3.88%
16,COc1ccc(-c2ccccc2[C@H]2[C@@H](C#N)N(C(=O)NC3CCCCC3)[C@H]2CO)cc1,-11%
17,C[C@H](CO)N1C[C@H](C)[C@H](CN(C)S(=O)(=O)c2ccc([N+](=O)[O-])cc2)OCc2ccccc2-c2c(n(C)c3ccccc23)C1=O,25.4%
18,CCNC(=O)c1cc2c(c(-c3cccc(-c4ccccc4F)c3)n1)[C@@H](CCO)N(C(=O)CC1CC1)C2,-8.91%
19,C[C@H]1CN([C@@H](C)CO)C(=O)c2c(c3ccccc3n2C)-c2ccccc2CO[C@H]1CN(C)S(=O)(=O)c1ccc(Cl)cc1,10%
20,C[C@@H](C(=O)N(C)C[C@@H]1OCc2ccccc2-c2c(n(C)c3ccccc23)C(=O)N([C@@H](C)CO)C[C@@H]1C)c1ccccc1,19.2% [at 21 µM]
21,COc1cccc(S(=O)(=O)N(C)C[C@@H]2Oc3ncc(C#Cc4ccc(C(F)(F)F)cc4)cc3C(=O)N([C@H](C)CO)C[C@@H]2C)c1,-19.5%
22,C[C@H](CO)N1C[C@H](C)[C@@H](CN(C)S(=O)(=O)c2ccccc2)Oc2ccc(NC(=O)Cc3cn(C)c4ccccc34)cc2C1=O,-11.3%
